Inconclusive results are not listed. Some structures have more than one record in an assay (separate samples or runs), and their calls can disagree. Active and inactive are the calls of the source. How the source made its calls, unless noted: active means hit-call score of the fitted dose curve at least 0.9, where 1 is the maximum; inconclusive means response in the unintended direction; inactive means score below 0.9.
How the values were obtained:
[1] = ATG_M_19_CIS: Attagene CIS-FACTORIAL HepG2 Assay for M19 Transcription Factor (Internal Marker) (AID 2282939; active means hit-call score of the fitted dose curve at least 0.9, where 1 is the maximum; inactive means score below 0.9); conditions: HepG2 Attagene CIS-FACTORIAL M19 internal marker reporter; actives raise or lower the signal
How it was run: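 HepG2, MRTU transient transfection, 24 h dosing. Total RNA → RT-PCR → 6-FAM primer extension → HpaI digest → CE fluorescence. Bidirectional curve fit, DMSO negative control.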

[2] = ATG_PXRE_CIS: Attagene CIS-FACTORIAL HepG2 Assay for human Pregnane X Receptor Element (PXRE) (AID 2282957; active means hit-call score of the fitted dose curve at least 0.9, where 1 is the maximum; inactive means score below 0.9); conditions: HepG2 Attagene CIS-FACTORIAL PXRE reporter, mRNA; actives raise or lower the signal
How it was run: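 Transfect HepG2 with MRTUs (cis promoter elements); dose chemical, incubate 24 h; isolate RNA, RT with oligo(dT), PCR, 6-FAM label, HpaI cut, CE. Gain/loss fit vs DMSO.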

[3] = ATG_RORE_CIS: Attagene CIS-FACTORIAL HepG2 Assay for human RAR-related Orphan Receptor Element (RORE) (AID 2282959; active means hit-call score of the fitted dose curve at least 0.9, where 1 is the maximum; inactive means score below 0.9); conditions: HepG2 Attagene cis-factorial RORE reporter, mRNA; actives raise or lower the signal
How it was run: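 HepG2 cells carrying transiently transfected cis-regulated reporter units; RORE-driven reporter mRNA quantified 24 h post-dosing by RT-PCR, 6-FAM primer extension, HpaI digestion and capillary electrophoresis. Bidirectional fit versus DMSO.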

[4] = ATG_Sox_CIS: Attagene CIS-FACTORIAL HepG2 Assay for human SRY-box transcription factor (SOX) (AID 2282960; active means hit-call score of the fitted dose curve at least 0.9, where 1 is the maximum; inactive means score below 0.9); conditions: HepG2 Attagene cis-factorial SOX reporter, mRNA; actives raise or lower the signal
How it was run: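 HepG2 cells transiently transfected with multiple cis-regulated reporter units, then dosed for 24 h. Reporter mRNA quantified by RT-PCR, fluorescent labelling, HpaI digestion and capillary electrophoresis; bidirectional fit versus DMSO.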

[5] = ATG_M_32_TRANS: Attagene TRANS-FACTORIAL HepG2 Assay for M32 Transcription Factor (Internal Marker) (AID 2282984); conditions: HepG2 Attagene TRANS M32 internal marker reporter;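 further: transcript level of a background control reporter unit measured by RT-PCR and capillary electrophoresis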
How it was run: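 Using transiently transfected HepG2 cells exposed to test chemicals for 24 h, reporter transcripts are converted to labelled cDNA fragments and quantified by capillary electrophoresis. DMSO defines the activity baseline.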

[6] = molecular target: human Peroxisome Proliferator-activated Receptor alpha (PPARa), PPARA (gene 5465) (UniProt Q07869); test: ATG_PPARa_TRANS: Attagene TRANS-FACTORIAL HepG2 Assay for human Peroxisome Proliferator-activated Receptor alpha (PPARa) (AID 2283001)
How it was run: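 Reporter transcripts from GAL4-UAS units in transfected HepG2 were quantified 24 h after dosing. Detection used reverse transcription, PCR, fluorescent primer extension and capillary electrophoresis, with DMSO as baseline.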

[7] = molecular target: Retinoic acid receptor RXR-alpha (Homo sapiens) (UniProt P19793); test: ATG_RXRa_TRANS: Attagene TRANS-FACTORIAL HepG2 Assay for human Retinoid X Receptor alpha (RXRa) (AID 2283012)
How it was run: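 Cells (HepG2) carried transiently transfected GAL4-responsive reporter units. Following a 24 h chemical incubation, reporter mRNA induction was read via RT-PCR fragment analysis; DMSO served as negative control and baseline.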

[8] = molecular target: human Retinoid X Receptor beta (RXRb), RXRB (gene 6257) (UniProt P28702); test: ATG_RXRb_TRANS: Attagene TRANS-FACTORIAL HepG2 Assay for human Retinoid X Receptor beta (RXRb) (AID 2283013)
How it was run: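 Multiplexed TRANS reporter assay in HepG2; 24 h dosing; reporter mRNA by RT-PCR/CE fluorescence; gain-of-signal relative to DMSO.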

[9] = TOX21_p53_BLA_p2_viability: Viability Assessment in the Tox21 HCT-116 p53 Agonism Beta-lactamase Assay, Phase 2 (AID 2283591);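 further: compound exposure lasted 16 h at 37 °C; actives lower the ATP signal meaning cytotoxicity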
How it was run: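 Cytotoxicity readout: CellTiter-Glo ATP luminescence, 30 min at room temperature, after the beta-lactamase read. Cells were HCT116 exposed 16 h at 37C to compounds pin-transferred at 217-fold dilution from DMSO stocks.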

[10] = molecular target: Cellular tumor antigen p53 (Homo sapiens) (UniProt P04637); test: TOX21_p53_BLA_p2_ratio: Tox21 HCT-116 p53 Agonism Beta-lactamase Assay, Ratio, Phase 2 (AID 2283592)
How it was run: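 HCT116 p53-bla; 4000 cells/well; 5 h pre-incubation; cpd in DMSO, 217-fold dilution; 16 h 37C/5% CO2; CCF4-AM 2 h RT; Ex 405, Em 460/530 ratio; DMSO = baseline; positive fitting direction.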

[11] = TOX21_p53_BLA_p3_viability: Viability Assessment in the Tox21 HCT-116 p53 Agonism Beta-lactamase Assay, Phase 3 (AID 2283593);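 further: cells exposed to compound for 16 h before reading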
How it was run: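 Cellular ATP was quantified by CellTiter-Glo luminescence, read after 30 min at room temperature. Beforehand, HCT116 cells (4000/well) received compound 5 h post-seeding, 217-fold diluted from DMSO, then incubated 16 h at 37C.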

[12] = molecular target: Cellular tumor antigen p53 (Homo sapiens) (UniProt P04637); test: TOX21_p53_BLA_p3_ratio: Tox21 HCT-116 p53 Agonism Beta-lactamase Assay, Ratio, Phase 3 (AID 2283596)
How it was run: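 HCT116 p53-bla cells (4000/well) given compound in DMSO (217-fold dilution) after 5 h, incubated 16 h at 37C. CCF4-AM substrate 2 h at room temperature; 460/530 nm emission ratio, gain fitted against DMSO.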

[13] = molecular target: Cellular tumor antigen p53 (Homo sapiens) (UniProt P04637); test: TOX21_p53_BLA_p5_ratio: Tox21 HCT-116 p53 Agonism Beta-lactamase Assay, Ratio, Phase 5 (AID 2283599)
How it was run: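 Beta-lactamase reporter ratio (blue 460 nm over green 530 nm, 405 nm excitation) after 2 h CCF4-AM loading, in HCT-116 cells exposed 16 h at 37 C to compounds pinned at 217-fold dilution. Increases relative to DMSO baseline scored.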

[14] = TOX21_p53_BLA_p5_viability: Viability Assessment in the Tox21 HCT-116 p53 Agonism Beta-lactamase Assay, Phase 5 (AID 2283600)
How it was run: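 4000 cells/well; 5 h pre-incubation; DMSO compounds pin-transferred, 217-fold dilution; 16 h, 37C/5% CO2; CCF4-AM 2 h RT; CellTiter-Glo 30 min RT; luminescence.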

[15] = molecular target: Cellular tumor antigen p53 (Homo sapiens) (UniProt P04637); test: TOX21_p53_BLA_p4_ratio: Tox21 HCT-116 p53 Agonism Beta-lactamase Assay, Ratio, Phase 4 (AID 2283601)
How it was run: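 Signal is the blue/green (460nm/530nm) ratio of cleaved versus uncleaved CCF4-AM substrate, read after 2 h substrate loading. Cells were HCT116 carrying the p53-responsive beta-lactamase reporter, dosed 16 h at 37C, 5% CO2; CellTiter-Glo measured in parallel.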

[16] = molecular target: Hepatocyte nuclear factor 3-beta (Homo sapiens) (UniProt Q9Y261); test: ATG_FoxA2_CIS: Attagene CIS-FACTORIAL HepG2 Assay for human Forkhead box A2 (FOXA2) (AID 2282942; active means hit-call score of the fitted dose curve at least 0.9, where 1 is the maximum; inactive means score below 0.9); conditions: HepG2 cis-reporter transcription factor activity, 24 h; actives raise or lower the signal
How it was run: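 HepG2 transiently transfected with a multiplexed cis-promoter reporter library read endogenous FOXA2 activity. After 24 h compound exposure, reporter mRNA was quantified by RT-PCR, HpaI digestion and capillary electrophoresis. Bidirectional fit against DMSO.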

[17] = ATG_PBREM_CIS: Attagene CIS-FACTORIAL HepG2 Assay for human Phenobarbital-responsive Enhancer Module (PBREM) (AID 2282955; active means hit-call score of the fitted dose curve at least 0.9, where 1 is the maximum; inactive means score below 0.9); conditions: HepG2 PBREM cis-reporter, Attagene multiplexed transcription; actives raise or lower the signal
How it was run: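 HepG2 cells transiently transfected with multiple cis-regulated reporter units measure endogenous transcription factor activity; 24 h compound exposure. Reporter mRNA quantified by RT-PCR, fluorescent labelling, HpaI digestion and capillary electrophoresis; bidirectional fit versus DMSO.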

[18] = molecular target: Retinoic acid receptor alpha (Homo sapiens) (UniProt P10276); test: ATG_DR5_RAR_CIS: Attagene CIS-FACTORIAL HepG2 Assay for human Retinoic Acid Receptor Alpha (RARE), DR5 submotif (AID 2282934; active means hit-call score of the fitted dose curve at least 0.9, where 1 is the maximum; inactive means score below 0.9); conditions: HepG2 Attagene cis-factorial RARE DR5 reporter, mRNA; actives raise or lower the signal
How it was run: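 HepG2, transient cis-reporter transfection, 24 h exposure. mRNA readout: RT-PCR, FAM label, HpaI cut, capillary electrophoresis. DMSO baseline, gain/loss fitting.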

[19] = ATG_M_32_CIS: Attagene CIS-FACTORIAL HepG2 Assay for M32 Transcription Factor (Internal Marker) (AID 2282949; active means hit-call score of the fitted dose curve at least 0.9, where 1 is the maximum; inactive means score below 0.9;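 further: background control marker of the multiplexed CIS panel rather than a real target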); conditions: HepG2 Attagene cis-factorial M32 reporter, mRNA; actives raise or lower the signal
How it was run: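 Following 24 h chemical exposure of HepG2 cells transiently expressing cis-promoter reporter constructs, reporter transcript levels were determined by RT-PCR with fluorescent labelling and capillary electrophoresis, then fitted bidirectionally against DMSO.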

[20] = molecular target: Hepatocyte nuclear factor 4-alpha (Homo sapiens) (UniProt P41235); test: ATG_HNF4a_TRANS: Attagene TRANS-FACTORIAL HepG2 Assay for human Hepatocyte Nuclear Factor 4 alpha (HNF4a) (AID 2282982); conditions: HepG2 HNF4a transactivation reporter, mRNA readout
How it was run: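 Transfected HepG2 reporter cells are dosed for 24 h; reporter RNA is reverse-transcribed, amplified, fluorescently labelled and HpaI-digested before CE sizing. Positive-direction fit against DMSO.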

Measured: AC50

Chain of human Retinoid X Receptor beta (RXRb), RXRB (gene 6257) (P28702 whole entry, looked up): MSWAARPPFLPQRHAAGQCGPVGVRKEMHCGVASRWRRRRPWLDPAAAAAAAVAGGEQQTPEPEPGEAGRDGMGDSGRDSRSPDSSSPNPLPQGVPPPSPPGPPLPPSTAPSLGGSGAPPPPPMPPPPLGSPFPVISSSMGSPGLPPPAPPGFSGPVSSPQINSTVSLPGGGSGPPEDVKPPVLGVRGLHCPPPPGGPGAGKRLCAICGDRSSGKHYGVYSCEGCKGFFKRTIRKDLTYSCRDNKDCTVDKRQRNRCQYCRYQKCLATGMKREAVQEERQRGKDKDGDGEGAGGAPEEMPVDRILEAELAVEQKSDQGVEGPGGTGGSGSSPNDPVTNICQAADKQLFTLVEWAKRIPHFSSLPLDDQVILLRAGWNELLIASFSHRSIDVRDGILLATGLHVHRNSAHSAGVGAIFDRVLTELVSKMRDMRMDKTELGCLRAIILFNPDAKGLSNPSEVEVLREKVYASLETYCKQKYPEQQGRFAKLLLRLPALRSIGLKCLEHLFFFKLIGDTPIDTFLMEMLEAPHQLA
Chain of Hepatocyte nuclear factor 4-alpha (Homo sapiens) (P41235 whole entry, looked up): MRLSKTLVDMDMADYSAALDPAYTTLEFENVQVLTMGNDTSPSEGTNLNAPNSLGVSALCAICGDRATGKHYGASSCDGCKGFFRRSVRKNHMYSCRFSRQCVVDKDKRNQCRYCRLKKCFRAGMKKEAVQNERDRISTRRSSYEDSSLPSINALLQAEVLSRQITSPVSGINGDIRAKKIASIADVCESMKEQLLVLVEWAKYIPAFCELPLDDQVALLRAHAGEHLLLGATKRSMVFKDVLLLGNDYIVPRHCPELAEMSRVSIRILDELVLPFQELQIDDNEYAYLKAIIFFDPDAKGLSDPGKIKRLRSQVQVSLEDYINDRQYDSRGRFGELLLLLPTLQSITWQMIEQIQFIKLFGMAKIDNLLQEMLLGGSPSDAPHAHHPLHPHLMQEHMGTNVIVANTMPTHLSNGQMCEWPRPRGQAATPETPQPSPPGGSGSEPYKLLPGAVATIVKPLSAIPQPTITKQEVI
Chain of Retinoic acid receptor RXR-alpha (Homo sapiens) (P19793 whole entry, looked up, the tested form may be a part): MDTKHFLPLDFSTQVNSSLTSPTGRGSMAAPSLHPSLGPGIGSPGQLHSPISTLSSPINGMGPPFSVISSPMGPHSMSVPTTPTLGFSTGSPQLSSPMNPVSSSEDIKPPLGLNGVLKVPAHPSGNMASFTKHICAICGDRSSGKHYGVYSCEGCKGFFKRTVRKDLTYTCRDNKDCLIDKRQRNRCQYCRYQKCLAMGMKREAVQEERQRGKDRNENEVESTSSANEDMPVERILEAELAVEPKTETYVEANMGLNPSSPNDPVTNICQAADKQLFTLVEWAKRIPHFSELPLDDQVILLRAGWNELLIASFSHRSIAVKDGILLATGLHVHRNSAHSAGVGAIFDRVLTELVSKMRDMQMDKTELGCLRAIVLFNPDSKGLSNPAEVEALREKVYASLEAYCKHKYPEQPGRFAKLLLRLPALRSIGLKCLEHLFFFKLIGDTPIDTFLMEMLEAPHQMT
Chain of Hepatocyte nuclear factor 3-beta (Homo sapiens) (Q9Y261 whole entry, looked up): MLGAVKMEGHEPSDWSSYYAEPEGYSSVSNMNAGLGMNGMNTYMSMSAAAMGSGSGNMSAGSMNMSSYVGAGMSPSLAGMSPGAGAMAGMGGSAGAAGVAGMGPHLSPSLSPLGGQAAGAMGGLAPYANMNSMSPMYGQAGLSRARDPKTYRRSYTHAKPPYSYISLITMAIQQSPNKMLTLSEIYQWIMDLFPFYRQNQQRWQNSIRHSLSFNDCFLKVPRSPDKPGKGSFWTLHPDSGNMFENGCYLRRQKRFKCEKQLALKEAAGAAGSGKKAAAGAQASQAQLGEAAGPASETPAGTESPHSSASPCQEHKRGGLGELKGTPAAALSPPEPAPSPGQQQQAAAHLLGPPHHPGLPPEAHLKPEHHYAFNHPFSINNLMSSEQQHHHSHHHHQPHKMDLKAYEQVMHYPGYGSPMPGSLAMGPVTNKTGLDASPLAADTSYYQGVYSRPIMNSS
Chain of human Peroxisome Proliferator-activated Receptor alpha (PPARa), PPARA (gene 5465) (Q07869 whole entry, looked up, the tested form may be a part): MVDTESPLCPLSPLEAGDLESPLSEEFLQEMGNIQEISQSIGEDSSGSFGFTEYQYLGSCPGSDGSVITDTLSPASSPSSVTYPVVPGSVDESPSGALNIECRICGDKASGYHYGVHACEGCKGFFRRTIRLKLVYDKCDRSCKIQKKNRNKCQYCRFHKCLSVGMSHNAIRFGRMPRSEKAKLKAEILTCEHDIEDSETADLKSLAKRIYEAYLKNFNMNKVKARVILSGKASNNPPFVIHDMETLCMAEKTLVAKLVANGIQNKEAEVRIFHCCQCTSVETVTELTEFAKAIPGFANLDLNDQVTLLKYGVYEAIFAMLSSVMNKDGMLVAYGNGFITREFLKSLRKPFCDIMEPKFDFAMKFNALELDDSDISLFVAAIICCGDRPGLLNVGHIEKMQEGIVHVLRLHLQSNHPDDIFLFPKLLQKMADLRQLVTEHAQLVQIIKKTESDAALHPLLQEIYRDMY
Chain of Cellular tumor antigen p53 (Homo sapiens) (P04637 whole entry, looked up): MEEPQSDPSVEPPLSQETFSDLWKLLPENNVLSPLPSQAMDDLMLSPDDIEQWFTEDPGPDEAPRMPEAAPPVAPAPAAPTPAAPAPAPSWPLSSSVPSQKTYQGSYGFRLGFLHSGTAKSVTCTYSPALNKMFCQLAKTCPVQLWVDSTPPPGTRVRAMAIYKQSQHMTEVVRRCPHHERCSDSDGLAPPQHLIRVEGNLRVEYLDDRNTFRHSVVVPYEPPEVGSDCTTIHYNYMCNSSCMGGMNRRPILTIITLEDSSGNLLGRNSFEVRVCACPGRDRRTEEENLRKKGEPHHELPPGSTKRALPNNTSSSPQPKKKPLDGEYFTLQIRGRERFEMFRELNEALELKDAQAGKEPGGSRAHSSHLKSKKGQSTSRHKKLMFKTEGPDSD
Chain of Retinoic acid receptor alpha (Homo sapiens) (P10276 whole entry, looked up): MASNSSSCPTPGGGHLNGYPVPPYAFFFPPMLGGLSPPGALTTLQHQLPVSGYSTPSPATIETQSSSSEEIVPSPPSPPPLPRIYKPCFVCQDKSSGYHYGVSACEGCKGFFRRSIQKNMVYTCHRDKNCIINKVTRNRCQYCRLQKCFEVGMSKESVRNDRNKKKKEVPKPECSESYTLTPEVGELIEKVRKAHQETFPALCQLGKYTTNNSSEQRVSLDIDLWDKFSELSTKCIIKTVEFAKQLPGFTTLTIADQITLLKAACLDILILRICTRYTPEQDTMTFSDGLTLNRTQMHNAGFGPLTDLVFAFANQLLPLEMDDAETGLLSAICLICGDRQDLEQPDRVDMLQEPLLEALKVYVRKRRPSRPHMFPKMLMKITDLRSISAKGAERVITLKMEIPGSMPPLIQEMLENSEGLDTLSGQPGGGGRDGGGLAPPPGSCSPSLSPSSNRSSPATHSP

CC(C)n1c(/C=C/[C@@H](O)C[C@@H](O)CC(=O)O)c(-c2ccc(F)cc2)c2ccccc21
active: [2] 3.98 µM | [3] 55.3 µM
not listed: [16] | [17] | [18] | [19] | [20]
inactive: all other assays above

C[Si](C)(C)O[Si](C)(C)O[Si](C)(C)C
not listed: [2] | [5] | [7] | [8] | [12] | [18] | [19] | [20]
inactive: all other assays above

c1ccc2c(c1)Oc1ccccc1S2
not listed: [3] | [12] | [14] | [18] | [19] | [20]
inactive: all other assays above

O=C(O)c1nc(Cl)c(Cl)c(Cl)c1Cl
inactive: [18] | [1] | [19] | [17] | [3] | [4] | [20] | [5] | [6]
active: [2] 73 µM

CCOC(=O)c1ccccc1
active: [2] 100 µM
not listed: [3] | [8] | [14] | [15] | [16] | [17] | [18] | [20]
inactive: all other assays above

CC/C=C/CCO
inactive: [16] | [19] | [3] | [8] | [10] | [12] | [13] | [14] | [15]
active: [2] 40.5 µM

Nc1ccc(S(=O)(=O)Nc2cnc3ccccc3n2)cc1
active: [8] 31.5 µM
not listed: [6] | [16] | [18]
inactive: all other assays above

CN(C)N=Nc1ccccc1
active: [2] 48.3 µM
not listed: [3] | [9] | [10] | [11] | [13] | [16] | [17] | [18]
inactive: all other assays above

OCCOCCOCCOCCOCCO
not listed: [1] | [2] | [3] | [7] | [8] | [17] | [20]
inactive: all other assays above

CN(C)CCCN1c2ccccc2CCc2ccc(Cl)cc21
active: [2] 5.14 µM | [4] 11.1 µM | [8] 5.79 µM | [9] 79 µM | [13] 86.8 µM | [14] 77.1 µM
inactive: [1] | [16] | [17] | [3] | [20] | [6] | [7] | [10] | [12] | [13] | [14] | [15]

Reference: PubChem BioAssay (EPA / NIEHS)
